Screening data (PubChem)
In the library only some 3% were active in any assay of this set; here they are far more common.
ATG4B inh: inhibitors of human ATG4B cysteine protease; Q9Y4P1; AID 504462; inhibition, % at 8.33 µM; 0.51% of 340,000 active; ATG4B cleavage of LC3-PLA2, NBD-HPC fluorescence, 1 h; in the data active means inhibition above about 40%
PAFAH2 FP inh: inhibitors of human PAFAH2; AID 492956; inhibition, % at 3.39 µM; 0.99% of 340,000 active; recombinant PAFAH2, FP-rhodamine activity probe, fluorescence polarization; Q99487;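 active means inhibition above the mean over all tested compounds plus 3 SD, cut at about 30% in these data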;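 further: inhibitors block probe labeling of enzyme so polarization drops; 0% = enzyme with DMSO and 100% = wells lacking PAFAH2 protein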
PAFAH1B3 inh: PAFAH1B3 (human) inhibition | recombinant PAFAH1B3, FP-rhodamine probe, fluorescence polarization | inhibition, % at 3.39 µM | 0.28% of 340,000 active | AID 492972;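 active means inhibition above the screen-wide average of all tested compounds plus 3 SD, cut at about 25% in these data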;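 further: 0% = enzyme with DMSO only and 100% = wells lacking PAFAH1B3 protein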
pPAFAH inh: inhibitors of human plasma PAF acetylhydrolase (pPAFAH). Q13093. 1.5% of 330,000 active. inhibition, % at 3.39 µM. recombinant pPAFAH, FP-rhodamine probe fluorescence polarization;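 active means inhibition above the mean inhibition across the screen plus 3 SD, cut at about 25% in these data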;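 further: inhibitors block binding of the rhodamine activity-based probe so polarization drops; 0% = enzyme with DMSO and 100% = wells lacking pPAFAH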
Target sequence (Q13093 whole entry, looked up): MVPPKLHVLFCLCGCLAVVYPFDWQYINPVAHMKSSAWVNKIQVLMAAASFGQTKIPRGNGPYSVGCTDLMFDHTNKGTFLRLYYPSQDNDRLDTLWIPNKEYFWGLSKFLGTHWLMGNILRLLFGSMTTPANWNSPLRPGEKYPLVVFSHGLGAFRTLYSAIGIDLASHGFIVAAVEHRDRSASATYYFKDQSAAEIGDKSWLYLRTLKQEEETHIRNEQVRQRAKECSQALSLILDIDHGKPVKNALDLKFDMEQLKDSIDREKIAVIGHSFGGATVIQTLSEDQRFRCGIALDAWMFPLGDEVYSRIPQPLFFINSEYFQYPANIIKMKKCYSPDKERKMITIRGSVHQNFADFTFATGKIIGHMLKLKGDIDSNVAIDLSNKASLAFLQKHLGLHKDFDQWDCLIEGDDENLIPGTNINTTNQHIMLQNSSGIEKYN
PAFAH1B2 FP inh: inhibitors of human PAFAH1B2; recombinant PAFAH1B2, FP-rhodamine activity probe, fluorescence polarization; AID 492953; 1.2% of 340,000 active; P68402; inhibition, % at 3.39 µM;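 active means inhibition above the mean of all tested compounds plus 3 SD, cut at about 24% in these data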;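 further: 0% = enzyme with DMSO and 100% = wells lacking PAFAH1B2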
DAGLB inh: blocks human DAGLB lipase activity | AID 504411 | inhibition, % at 5.17 µM | HEK293T DAGLB membrane lysate, EnzChek fluorogenic substrate | Q8NCG7 | 0.059% of 340,000 active; in the data active means inhibition above about 34%;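 further: 0% = enzyme with vehicle and 100% = wells lacking enzyme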
ATG4B confirm: confirmation of human ATG4B inhibitors | shares compounds with ATG4B inh | ATG4B protease fluorescent substrate cleavage assay | inhibition, % at 8.33 µM | 92% of 320 active; in the data active means inhibition above about 39%
PLA2 ctr: PLA2 (human) inhibition in ATG4B counter-screen. purified PLA2, NBD-C6-HPC fluorescence, 45 min. inhibition, % at 8.33 µM. AID 588402. shares compounds with ATG4B inh. 66% of 1,600 active; in the data active means inhibition above about 50%
Target sequence (P04054 whole entry, looked up): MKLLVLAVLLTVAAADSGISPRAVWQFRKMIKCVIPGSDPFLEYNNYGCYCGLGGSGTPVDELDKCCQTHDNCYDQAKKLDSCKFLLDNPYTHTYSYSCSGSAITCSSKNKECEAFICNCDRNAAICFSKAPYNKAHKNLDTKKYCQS
The depositor's hits bear a star; / = not tested or not shown.

SMILES	ATG4B inh	PAFAH2 FP inh	PAFAH1B3 inh	pPAFAH inh	PAFAH1B2 FP inh	DAGLB inh	PLA2 ctr	others
Cn1cccc1C(=O)OCC(=O)N1CCc2ccccc2C1	/	/	/	/	/	-2	/
C/C(=N\NC(=O)c1cccc(N/N=C(\C)c2cc(O)ccc2O)c1)c1cc(O)ccc1O	46*	9	16	32*	9	2	78*
O=C(CCn1c2c(c3ccccc31)CCCC2)NNC(=O)c1ccc(Cl)c([N+](=O)[O-])c1	52*	3	15	4	2	-1	61*
COc1ccc(OC)c(NC(=O)c2nnn(Cc3ccccc3C)c2N)c1	60*	3	-4	5	1	0	64*
CCOC(=O)n1cc(C(=O)c2ccccc2O)cn1	12	20	-1	5	-3	1	/
CCSC1=N/C(=C\c2ccc3c(c2)OCO3)C(=O)S1	-17	17	-5	-3	0	-9	/
C[C@@H](N)C(=O)NC[C@H]1CC[C@H](C(=O)N[C@@H](Cc2ccccc2)C(=O)O)CC1	-7	11	6	/	4	-4	/
O=C(c1cccs1)N(Cc1ccco1)c1nc(-c2ccc(F)cc2)cs1	42*	-5	5	1	1	-3	56*
CCOc1ccc(NC(=O)NNC(=O)c2cc3ccccc3cc2O)cc1	6	5	25	24	11	3	/
Cc1ccc(-c2csc(NC(=O)c3cccc([N+](=O)[O-])c3C(=O)O)n2)cc1	53*	0	4	4	19	-1	69*
O=C(O)c1cc(N/N=C2/CC(c3ccccc3)Oc3ccccc32)ccc1Cl (stereo not drawn)	49*	17	7	34*	2	3	40	ATG4B confirm=59*
Cc1ccc(C2=Nc3ccc(Br)cc3C(c3ccncc3)=NN2)cc1	44*	-1	-7	-4	3	3	49
C/C(N)=C(/C#N)C(=O)COC(=O)CC12CC3CC(CC(C3)C1)C2	-14	3	0	6	24	-3	/
CCOc1ccc(C(=O)Nc2cc(NC(=O)c3ccc(OCC)c(Cl)c3)cc(C(=O)O)c2)cc1Cl	48*	-47	-48	/	-21	-2	60*
CCOC(=O)CSc1nc(C(C)C)nc2sc(C)c(C)c12	62*	3	-2	2	4	-11	59*
Oc1c(CN2CCCC(C(F)(F)F)C2)cc(Cl)c2ccccc12 (stereo not drawn)	5	-7	3	4	-3	1	/
CC(C1CC2CCC1C2)n1c(COc2ccccc2F)nnc1SCC(N)=O (stereo not drawn)	24	-4	3	3	10	2	/
O=C(Nc1cccnc1)c1cc(S(=O)(=O)N2CCCCC2)c(Cl)cc1Cl	0	1	0	4	3	0	/
c1ccc(OCc2nnnn2-c2ccccc2)cc1	42*	11	9	1	5	-1	-2
COc1cc(C(=O)NCC(c2ccco2)N2CCc3ccccc3C2)cc(OC)c1OC (stereo not drawn)	-2	-1	-1	4	1	0	/
O=C(CSc1nnc(-c2ccccc2F)n1C1CC1)Nc1cccnc1Cl	0	-7	0	2	1	1	/
C/C(CCc1oc2ccccc2c1-c1ccc(C)o1)=N/O	61*	15	-2	2	4	-4	64*
CCCNC(=S)N1CCN(c2nc(C)nc3sc4c(c23)CCCC4)CC1	49*	-1	4	0	0	-3	78*
O=C1NC(=NCc2ccccc2)NC1(c1ccccc1)c1ccccc1	-1	10	-1	/	8	-2	/
S=C(NCc1cccc(Cl)c1)NC1CCCCC1	59*	-4	6	-8	10	-4	64*
SMILES	ATG4B inh	PAFAH2 FP inh	PAFAH1B3 inh	pPAFAH inh	PAFAH1B2 FP inh	DAGLB inh	PLA2 ctr	others
C=CCn1c(SCc2nc3scc(-c4ccccc4)c3c(=O)[nH]2)nnc1-c1ccccc1F	46*	-3	-6	5	-5	2	42	ATG4B confirm=62*
CCc1ccc(C(CNC(=O)c2ccc3c(=O)n(-c4ccccc4F)c(=S)[nH]c3c2)N(C)C)cc1 (stereo not drawn)	70*	-7	16	-1	-1	1	83*
CN(CC(=O)Nc1ccc(C#N)cc1)CC(=O)Nc1ccc(N2CCOCC2)cc1	41*	1	5	7	6	1	2
COc1cc(NC(=O)c2cccnc2)ccc1NC(=O)c1ccccc1Cl	-7	1	2	7	-1	1	/
CC1CCN(S(=O)(=O)c2ccc(NC(=O)C3CCCCC3C(=O)O)cc2)CC1 (stereo not drawn)	7	6	3	/	6	4	/
CC1CCCCC12NC(=O)N(CC(=O)N1CCN(C(=O)c3ccco3)CC1)C2=O (stereo not drawn)	-15	-2	-5	-3	2	0	/
COc1ccc([C@@H]2C[C@H]3[C@@H](CN2S(=O)(=O)c2ccccc2)C(=O)C[C@@H](c2ccccc2F)N3S(=O)(=O)c2ccc(C)cc2)cc1	/	/	/	/	/	-8	/
Cc1cccc(NS(=O)(=O)c2ccc(C)c(C(=O)NCC(c3cccs3)N3CCOCC3)c2)c1 (stereo not drawn)	-10	2	8	/	0	-2	/
Cc1csc(NC(=O)c2cc3c(C)nn(Cc4ccccc4Cl)c3s2)n1	66*	-20	-1	-14	1	-2	58*
CCc1nc(N2CCN(C(=O)c3ccccc3)CC2)c2c3c(sc2n1)CCCC3	75*	1	3	6	6	-2	82*
S=C(NCCCCc1ccccc1)NCc1ccccc1	63*	-1	6	/	5	-7	70*
O=C(CCSCc1cccc(Cl)c1)NCCc1ccc(Cl)cc1	44*	1	0	4	28*	-7	16
CCn1cc(/C=C(\NC(=O)c2ccccc2F)C(=O)NCCN2CCOCC2)c2ccccc21	-8	-5	6	4	4	3	/
O=C(COC(=O)c1ccc(Cl)nc1)NC1CCCCCC1	5	23	-6	4	-1	1	/
c1ccc(C2=Nc3c(ccc4ccccc34)C(c3ccncc3)=NN2)cc1	47*	2	3	1	2	6	71*
CCOC(=O)c1c(C)[nH]c(C)c1C(=O)CSc1nc2ccccc2c(=O)n1-c1ccc(CC)cc1	52*	-22	4	2	-1	2	66*
N/C(Cc1ccc([N+](=O)[O-])cc1)=N\OC(=O)c1ccccc1Br	-6	-1	6	7	2	-10	/
O=C1NC[C@H](c2ccccc2)OC(=O)[C@@H](Cc2ccc(F)cc2)C/C=C\C[C@H]1CC(=O)N(CCO)Cc1ccccc1	-1	3	11	0	16	1	/
